PubChem BioAssay AID720513 (Broad Institute, 2013)
Out of some 2,100 compounds screened, about 480 (23%) were called active. Another 5% or so got no clear call; they are omitted.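 The calls were made as follows: active = fitted curve reaches 40% activation at or below the top valid concentration, in every replicate test; inconclusive = replicate tests disagree on the call; inactive = the rest, including activity in the opposite direction.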 These entries were drawn from the full list. Potency and affinity values are given separately.

assay: activators raising PGC1a acetylation in cells, dose response, cell-based, cherry-picked samples, set 6 (AID 720513); details: U2OS PGC1a acetylation AlphaLISA, overnight, 0 = neutral, -100 = inhibitor control; series mostly up to 19.5 µM;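 also: cells made to overexpress flag tagged PGC1a plus GCN5 acetyltransferase by viral infection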

outcome, inactive:
OC[C@@H]1[C@H](c2ccc(C#CC3CCCC3)cc2)[C@H]2CN(CCC(F)(F)F)CCCCN12
CO[C@H]1CN(C)C(=O)c2cc(NC(=O)NC(C)C)ccc2OC[C@H](C)N(Cc2ccc(-c3ccccn3)cc2)C[C@@H]1C
CCCS(=O)(=O)N1CCCC(C(=O)NCCCOC(C)C)C1 (configuration not stated)
Cc1ccc(-c2nc(NC(=O)c3nn(C)cc3[N+](=O)[O-])sc2C)cc1
Cc1nnc(NC(=O)CSc2ncc(-c3ccccc3)[nH]2)s1
CO[C@H]1CN(C)C(=O)c2ccc(NS(=O)(=O)c3ccccc3)cc2OC[C@@H](C)N(C(=O)NC(C)C)C[C@@H]1C
O=C(c1cc(Cl)ccc1Cl)N1CCc2ccccc21
O=C(c1ccccc1Cl)N1CCNCC1
O=C(O)c1ccccc1C(=O)N1CCN(C(=O)c2ccccc2Cl)CC1
C[C@H](CO)N1C[C@H](C)[C@@H](CN(C)Cc2cncnc2)Oc2cc(C#CC3CC3)ccc2S1(=O)=O
O=C(COn1nnc2ccc(Cl)cc21)NC12CC3CC(CC(C3)C1)C2
CC(C)(C)OC(=O)NCCc1nnc(SCc2ccc(Cl)cc2)o1
OC(CN1c2ccccc2Sc2ccccc21)Cn1nnc2ccccc21 (configuration not stated)
CCOc1ccccc1OCCn1nnc2ccccc21
CN1C[C@H](C(=O)N[C@]2(C)O[C@@]3(O)[C@@H]4CCCN4C(=O)[C@H](Cc4ccccc4)N3C2=O)CC2c3cccc4[nH]cc(c34)C[C@H]21 (some centres not stated)
O=C(Nc1cccc(F)c1)N1C[C@@H]2N[C@H](C1)C2c1ccc(-c2ccc(F)cc2)cc1 (some centres not stated)
C[C@H](CO)N1C[C@H](C)[C@H](CN(C)S(C)(=O)=O)Oc2ncc(-c3cc4ccccc4o3)cc2C1=O
O=C(Nc1nc2ccccc2[nH]1)c1ccc(Cl)c(S(=O)(=O)N2CCCC2)c1
CC(C)[C@H](NC(=O)NCc1cccs1)C(=O)O
CCOc1ccnc(OCC)c1Br
C[C@@H]1CN([C@H](C)CO)C(=O)c2cc(NS(C)(=O)=O)ccc2O[C@@H]1CN(C)S(=O)(=O)c1ccc(Cl)cc1
CCN1CCN(Cc2ccc(NC(=O)c3ccc(C)c(NC(=O)c4c[nH]c5cc(C(F)(F)F)ccc5c4=O)c3)cc2C(F)(F)F)CC1
Cc1ccccc1S(=O)(=O)NCC[C@@H]1CC[C@@H](NC(=O)C2CCOCC2)[C@H](CO)O1
COCCSc1ccccc1C(=O)Nc1cc(C)on1
Cn1nnnc1SC1CC(=O)N(c2ccccc2)C1=O (configuration not stated)
CN(C)C(=O)c1ccc(-c2ccc([C@@H]3[C@H]4CN(C(=O)CC5CC5)CC(=O)N4[C@H]3CO)cc2)cc1
OC(c1ccc(Cl)cc1Cl)C(Cc1cccnc1)n1cncn1 (configuration not stated)
OC(c1cc(-c2ccc(Cl)cc2)nc2ccccc12)C1CCCCN1 (configuration not stated)
COc1ccc2c(c1)sc1nc(-c3ccccc3)cn12
COc1ccc2c3c(n(C)c2c1)[C@H](CO)NCC31CCN(Cc2cc(F)ccc2F)CC1
Cc1ccc(C(=O)NNC(=O)c2cccc(Br)c2)cc1
Cc1ccccc1NC(=O)CC1c2ccccc2CC(C)(C)N1C (configuration not stated)
O=C(COc1ccccc1)N1CCN=C1SCc1ccccc1
Cc1ccc(S(=O)(=O)N2CCN(C(=O)CSc3nc4ccccc4c(=O)[nH]3)CC2)c(C)c1
O=C1c2ccccc2-c2c1cccc2C(=O)N1CCN(C(=O)c2ccco2)CC1
Cn1nc(-c2ccccc2F)c2cc(C(=O)N3CCN(C(=O)c4ccco4)CC3)sc21
CCN1CCN(c2nnc(-c3ccccc3)c3ccccc23)CC1
Cc1cc(C)c2nc(N3CCCC(C(=O)N4CCC(C(N)=O)CC4)C3)sc2c1 (configuration not stated)
CN1CCN(C(=O)c2sc(=S)n(-c3ccccc3)c2N)CC1
Cc1cc(C)cc(C(=O)Nc2ccc3[nH]c(=O)[nH]c3c2)c1
COc1cccc(N2CCN(c3ncnc4c3[nH]c3ccc(F)cc34)CC2C)c1 (configuration not stated)
C=CCOc1ccccc1CNc1ccc2[nH]c(=O)[nH]c2c1
O=C(C[C@H]1C=C[C@H](NC(=O)Nc2ccc(C(F)(F)F)cc2)[C@@H](CO)O1)NCc1ccccn1
COc1ccc(S(=O)(=O)N2CCN(C(=O)c3cccs3)CC2)cc1OC
O=C(Cc1ccccc1)N1N=C(c2ccncc2)CC1(O)C(F)(F)F (configuration not stated)
CC(=O)c1cccc(-n2nnnc2SCC(=O)NNC(=O)C(C)C)c1
C[C@H](CO)N1C[C@H](C)[C@H](CN(C)S(=O)(=O)c2ccc(F)cc2)Oc2ncc(-c3cccc(C(=O)N(C)C)c3)cc2C1=O
Cc1nonc1NC(=O)CSc1nc(C2CCCCC2)nc2ccccc12
CC(C)(CO)CNc1ccn2nccc2n1
Cc1cccc(C)c1NC(=O)CS(=O)CC(=O)Nc1ccc(F)cc1F (configuration not stated)
O=C(CSC1=NS(=O)(=O)c2ccccc2N1)Nc1ccc(F)cc1
O=C1C=CCCN1C(=O)/C=C/c1cccc(Br)c1
Cn1nnnc1Sc1ncnc2scc(-c3ccc(C#N)cc3)c12
O=C(c1cccs1)N(Cc1ccccn1)Cc1ccco1
COc1ccc2cc(CN(Cc3ccco3)C(c3nnnn3C3CCCCC3)C(C)C)c(=O)[nH]c2c1 (configuration not stated)
COCCN(C(=O)COC(=O)Cc1cccc(OC)c1)c1c(N)n(Cc2ccccc2)c(=O)[nH]c1=O
O=C1CCCc2ccccc2N1Cc1ccc(Cl)cc1Cl
CCN(C(=O)CSc1nnc(-c2cccs2)n1N)c1c(N)n(Cc2ccccc2)c(=O)[nH]c1=O
CCOC(=O)CSc1nnc(-c2ccc(OC)cc2)n1CC
CC1(C)CC2(CCO1)OC(=O)CC2C(=O)Nc1cccc2ccccc12 (configuration not stated)
CO[C@H]1CN(C)C(=O)c2cc(NC(=O)c3ccccc3F)ccc2OC[C@@H](C)N(C(C)=O)C[C@@H]1C
CCN(CC)c1ccc(NC(=O)c2ccc(NC(=O)C3CCCO3)cc2)c(C)c1 (configuration not stated)
COc1ccc(C(=O)Nc2ccc3c4c(cccc24)CC3)cc1
CC(C)CNC(=O)c1coc(=O)c(Br)c1
O=C(NCCN1CCOCC1)c1ccc(=O)oc1
O=C(OCCCN1CCCCC1)c1ccc(O)cc1
Cc1ccc(S(=O)(=O)N(C)c2ccc(OC(C)C(=O)N3CCCC3)cc2)cc1C (configuration not stated)
OC[C@@H]1[C@@H](c2ccc(C#CC3CCCC3)cc2)[C@H]2CN(CCC(F)(F)F)CCCCN12
C[C@@H]1CN([C@H](C)CO)C(=O)CCCn2cc(nn2)CO[C@@H]1CN(C)C(=O)Nc1cccc2ccccc12
C[C@H]1CN([C@@H](C)CO)C(=O)c2cccc(NC(=O)Nc3ccc(C(F)(F)F)cc3)c2O[C@H]1CN(C)C(=O)Nc1cccc2ccccc12
C[C@@H]1CN([C@@H](C)CO)C(=O)c2ccccc2-c2ccccc2CO[C@@H]1CN(C)C(=O)Nc1cccc(Cl)c1Cl
Cc1cc2c(c(/C=C/C(=O)c3ccccc3)c1)OC1(C=C2)Oc2ccccc2C(=O)N1C (configuration not stated)
N#Cc1c(N)c(C(=O)c2ccccc2)n2ccccc12
CC1(C)CC(=O)C=C(NCc2ccco2)C1
CSc1n[nH]c(NCc2ccccc2)n1
COC1(C)CN(Cc2ccccc2Br)[C@H](/C=C/c2ccccc2)[C@H](Cc2ccccc2)O1 (some centres not stated)
CCOc1ccccc1NC(=O)c1ccc2ccccc2c1
CCn1nccc1C(=O)Nc1ccccc1OC
C[C@@H]1CN([C@H](C)CO)C(=O)c2cc(C3=CCCCC3)cnc2O[C@@H]1CN(C)Cc1ccccc1
COc1ccc(C(CC(=O)Nc2ccccn2)N2Cc3ccccc3C2=O)cc1 (configuration not stated)
c1ccc(-c2cc(-c3ccccc3)n3ncnc3n2)cc1
CC(C)NC(=O)Nc1ccc2c(c1)C(=O)N([C@@H](C)CO)C[C@H](C)[C@@H](CN(C)C(=O)CCC(F)(F)F)OCCCC[C@@H](C)O2
C[C@H]1CN([C@@H](C)CO)S(=O)(=O)c2ccc(C#Cc3cccnc3)cc2O[C@@H]1CN(C)CC1CCOCC1
COc1cc(NC(=O)NCc2ccco2)ccc1-c1ccc(NC(=O)NCc2ccco2)cc1OC
Cc1noc(C)c1NC(=O)N[C@H]1C=C[C@H](CC(=O)NCc2ccc(Cl)c(Cl)c2)O[C@H]1CO
CN1C(=O)c2ccccc2C(C(=O)O)C1c1cccc([N+](=O)[O-])c1 (configuration not stated)
CCOC(=O)C1(Cc2cccc(F)c2)CCN(Cc2c(C)nn(CC)c2C)CC1
CCOC(=O)C1(Cc2cccc(F)c2)CCN(Cc2ccc(COC)o2)CC1
C[C@@H]1CN([C@@H](C)CO)C(=O)Cc2cc(NC(=O)CCC(F)(F)F)ccc2O[C@H]1CN(C)S(C)(=O)=O
Cn1nnnc1Sc1ncnc2scc(-c3ccc[nH]3)c12
Oc1ccc2ccccc2c1CN1CCCCC1
Cn1c(CCN2CCCCC2)nc2cc(NS(=O)(=O)c3ccccc3)ccc21
Cn1c(O)c(C(C#N)=C2N=c3ccccc3=N2)c2ccccc21
O=C(C[C@H]1CC[C@@H]2[C@H](COC[C@@H](O)CN2S(=O)(=O)c2ccc(F)cc2)O1)NCCN1CCCCC1
O=c1oc(-c2ccccc2)cc(Cl)c1Cl
CN(C)Cc1csc(NC(=O)Nc2ccccc2-c2ccccc2)n1
Cc1noc(C)c1C(=O)Nc1nc(-c2cc(F)ccc2F)cs1
